Source: PubChem BioAssay AID504602 (National Center for Advancing Translational Sciences (NCATS), 2011)
Results filed as inconclusive are left out. Unmarked numbers belong to inactive results. The source made the active and inactive calls. The call rests on the fitted dose curve; in most records, active means well fitted curve in the direction sought with a large enough effect; inconclusive means small, poorly fitted or top-dose-only effect, or effect the other way, or another doubt; inactive means no such curve, though single readings can be large or run the other way.

Assay: Quantitative high throughput screen to test cell viability of anti-malarial compounds targeting the delayed death phenotype
Details: HepG2 viability, CellTiter-Glo luminescence, 48 h; series mostly up to 46.1 µM; activity change, negative = cytotoxicity: at the top concentration
Text: The biochemical processes that make this organelle essential for erythrocytic stage parasites are not well understood. However, antibiotics, such as azithromycin and tetracycline, which target the apicoplast translational machinery, have a potent antimalarial effect. […] We have developed a cell-based assay that measures parasite growth based on the expression of an integrated copy of a firefly luciferase reporter. To detect small molecules that cause this 'delayed death' phenotype, erythrocytes infected with the luciferase-expressing parasites were incubated with compounds for either one or two generations, corresponding to 48 and 96 hours, respectively. Compounds that inhibit parasite growth in the second generation, but not the first, should be enriched in antimalarials that target the apicoplast. Growth inhibition is detected by a decrease in luciferase activity. The goal of this counterscreen is to measure the cytoxoxicity (against HepG2 cell line) of a set of anti-malarial compounds that target the delayed death pheonotype as identified by the qHTS assay that inhibit the development of the apicoplast in the malarial parasite Plasmodium falciparum. NIH Molecular Libraries Probe Production Network [MLPCN] NIH Chemical Genomics Center [NCGC] MLPCN Grant: R21 NS059500 Assay Provider: David Fidock and Eric Ekland, Columbia University
Cells were plated at a density of 2000 cells/well/5uL in 1536 well white tissue culture plate with culture medium. Triplicate plates were prepared. Plates were incubated at 37C, 5% CO2 for 5 hours and then 23nL of compounds and positive control were transferred to the assay plates. Tetraoctylammonium bromide was added as a positive control. Plates were then incubated at 37C, 5% CO2 for 48 hours. 5 uL of CellTitler-Glo buffer was added to each well and then incubated for 30 min at room temperature. Luminescence was measured using ViewLux (1 second, slow, 2X).

Row | Compound | activity change, negative = cytotoxicity [%] | Potency
1 | C[C@@H]1CN([C@@H](C)CO)C(=O)c2cc(NC(=O)Nc3ccccc3)ccc2O[C@@H](C)C/C=C/CO[C@H]1CN(C)S(=O)(=O)c1ccc(F)cc1 | 4.49 | –
2 | C[C@@H]1CN([C@@H](C)COC(=O)c2ccccc2)C(=O)c2cc(NC(=O)Nc3ccccc3)ccc2O[C@@H](C)CCCCO[C@H]1CN(C)C(=O)OC(C)(C)C | -7.44 | –
3 | C[C@@H]1CN([C@@H](C)CO)C(=O)c2cc(Nc3nc4ccccc4o3)ccc2O[C@@H](C)CCCCO[C@H]1CN(C)S(=O)(=O)c1ccc(F)cc1 | 11.4 | –
4 | Cc1noc(C)c1NC(=O)Nc1ccc2c(c1)C(=O)N([C@@H](C)CO)C[C@@H](C)[C@H](CN(C)S(=O)(=O)c1ccc(F)cc1)OCCCC[C@H](C)O2 | 12.1 | –
5 | C[C@@H]1CN([C@@H](C)CO)C(=O)c2cc(NC(=O)Nc3ccccc3)ccc2O[C@@H](C)CCCCO[C@H]1CN(C)S(=O)(=O)c1ccc(C(F)(F)F)cc1 | -7.97 | –
6 | C[C@@H]1CN(CCO)C(=O)c2cc(NC(=O)Nc3ccccc3)ccc2O[C@@H](C)CCCCO[C@H]1CN(C)S(=O)(=O)c1ccc(F)cc1 | -1.25 | –
7 | C[C@@H]1CN(CCO[Si](C)(C)C(C)(C)C)C(=O)c2cc(NC(=O)Nc3ccccc3)ccc2O[C@@H](C)CCCCO[C@H]1CN(C)S(=O)(=O)c1ccc(F)cc1 | -5.91 | –
8 | C[C@@H]1CN([C@@H](C)COC(=O)C(C)(C)C)C(=O)c2cc(NC(=O)Nc3ccccc3)ccc2O[C@@H](C)CCCCO[C@H]1CN(C)S(=O)(=O)c1ccc(F)cc1 | 19.5 | –
9 | COc1ccc(COC[C@H](C)N2C[C@@H](C)[C@H](CN(C)S(=O)(=O)c3ccc(F)cc3)OCCCC[C@H](C)Oc3ccc(NC(=O)Nc4ccccc4)cc3C2=O)cc1 | -15 | –
10 | C[C@@H]1CN([C@@H](C)CO[Si](C)(C)C(C)(C)C)C(=O)c2cc(NC(=O)Nc3ccccc3)ccc2O[C@@H](C)CCCCO[C@H]1CN(C)S(=O)(=O)c1ccc(F)cc1 | -14.3 | –
11 | C=CCOC(=O)N(C)C[C@@H]1OCCCC[C@H](C)Oc2ccc(NC(=O)Nc3ccccc3)cc2C(=O)N([C@H](C)COC(=O)c2ccccc2)C[C@H]1C | 19.1 | –
12 | C[C@@H]1CN([C@@H](C)CN=[N+]=[N-])C(=O)c2cc(NC(=O)Nc3ccccc3)ccc2O[C@@H](C)CCCCO[C@H]1CN(C)S(=O)(=O)c1ccc(F)cc1 | -2.67 | –
13 | C[C@@H]1CN([C@@H](C)CO)C(=O)c2cc(N)ccc2O[C@@H](C)CCCCO[C@H]1CN(C)S(=O)(=O)c1ccc(F)cc1 | 8.01 | –
14 | C[C@@H]1CN([C@@H](C)CO)C(=O)c2cc(NC(=O)Nc3ccccc3)ccc2O[C@@H](C)CCCCO[C@H]1CN(C)S(=O)(=O)c1cccnc1 | 4.77 | –
15 | C[C@@H]1CN([C@H](C)CO[Si](C)(C)C(C)(C)C)C(=O)c2cc(NC(=O)Nc3ccccc3)ccc2O[C@@H](C)CCCCO[C@H]1CN(C)S(=O)(=O)c1ccc(F)cc1 | -18 | –
16 | C[C@@H]1CN([C@@H](C)CO)C(=O)c2cc(NC(=O)Nc3ccccc3)ccc2O[C@@H](C)CCCCO[C@H]1CN(C)S(=O)(=O)c1ccccc1F | 7.68 | –
17 | COCOC[C@H](C)N1C[C@@H](C)[C@H](CN(C)S(=O)(=O)c2ccc(F)cc2)OCCCC[C@H](C)Oc2ccc(NC(=O)Nc3ccccc3)cc2C1=O | – | 7.91 µM (active)
18 | CC(C)NC(=O)Nc1ccc2c(c1)C(=O)N([C@@H](C)CO)C[C@@H](C)[C@H](CN(C)S(=O)(=O)c1ccc(F)cc1)OCCCC[C@H](C)O2 | 16.9 | –
19 | C[C@@H]1CN([C@@H](C)COC(=O)c2ccccc2)C(=O)c2cc(NC(=O)Nc3ccccc3)ccc2O[C@@H](C)CCCCO[C@H]1CN(C)S(=O)(=O)c1ccc(F)cc1 | 3.02 | –
20 | C[C@@H]1CN([C@@H](C)CO)C(=O)c2cc(NC(=O)Nc3ccccc3)ccc2O[C@@H](C)CCCCO[C@H]1CN(C)S(=O)(=O)c1cccc(F)c1 | 4.87 | –
21 | C[C@@H]1CN(C)C(=O)c2cc(NC(=O)Nc3ccccc3)ccc2O[C@@H](C)CCCCO[C@@H]1CN(C)S(=O)(=O)c1ccc(F)cc1 | 16.5 | –
22 | C[C@@H]1CN([C@@H](C)COC(C)(C)C)C(=O)c2cc(NC(=O)Nc3ccccc3)ccc2O[C@@H](C)CCCCO[C@H]1CN(C)S(=O)(=O)c1ccc(F)cc1 | 4.18 | –
23 | COc1ccc(COCCN2C[C@@H](C)[C@H](CN(C)S(=O)(=O)c3ccc(F)cc3)OCCCC[C@H](C)Oc3ccc(NC(=O)Nc4ccccc4)cc3C2=O)cc1 | -2.11 | –
24 | C[C@@H]1CN([C@@H](C)CO)C(=O)c2cc(NC(=O)Nc3ccccc3)ccc2O[C@@H](C)CCCCO[C@H]1CN(C)C(=O)OC(C)(C)C | -7.33 | –
25 | Cc1noc(C)c1NC(=O)Nc1ccc2c(c1)C(=O)N(C(C)C)C[C@@H](C)[C@H](CN(C)S(=O)(=O)c1ccc(F)cc1)OCCCC[C@H](C)O2 | 9.18 | –
26 | C=CCOC(=O)N(C)C[C@H]1OCCCC[C@H](C)Oc2ccc(NC(=O)Nc3ccccc3)cc2C(=O)N([C@@H](C)CO[Si](C)(C)C(C)(C)C)C[C@H]1C | -5.42 | –
27 | COCCOC(=O)N(C)C[C@@H]1OCCCC[C@H](C)Oc2ccc(NC(=O)Nc3ccccc3)cc2C(=O)N([C@@H](C)CO)C[C@H]1C | 6.18 | –
28 | C=CCOC(=O)N(C)C[C@@H]1OCCCC[C@H](C)Oc2ccc(NC(=O)Nc3ccccc3)cc2C(=O)N([C@@H](C)CO)C[C@H]1C | -17.9 | –
29 | C[C@@H]1CN([C@@H](C)CO)C(=O)c2cc(NC(=O)Nc3ccccc3)ccc2O[C@@H](C)CCCCO[C@H]1CN(C)Cc1ccc(C(F)(F)F)cc1 | 16.6 | –
30 | C[C@@H]1CN([C@@H](C)CO)C(=O)c2cc(NC(=O)Nc3ccccc3)ccc2O[C@@H](C)C/C=C\CO[C@H]1CN(C)S(=O)(=O)c1ccc(F)cc1 | 25.5 | –
